hcDAF-12 act: H. contortus DAF-12 nuclear receptor activators, primary screen, cell-based, luminescence, HEK293, lit1-tk-luc reporter | HEK293 hcDAF-12 lit1-tk-luc reporter; 0% DMSO, 100% Δ7-dafachronic acid | activation, % at 6.8 µM | 1.4% of 370,000 active | AID 652067, 2013;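 active = activation above the mean of all tested compounds plus 3 SD, cut at about 5.5% in these data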;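 also: 100% = response to 3 µM Δ7-dafachronic acid high control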
FXN GAA850 act: FXN promoter activators, primary screen, cell-based, luciferase luminescence, HEK293 lucGAA850; HEK293 lucGAA850 FXN promoter luciferase reporter, 24 h; percent of 10 µM SAHA response; activation, % at 6 µM; 0.56% of 360,000 active;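 active = activation above the average of all compounds screened plus 3 SD, cutoff fixed separately per campaign, cut at about 7.5% in these data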;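 also: 0% = DMSO wells and 100% = 10 µM SAHA wells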
DAX1 inh-1: DAX1 (NR0B1) inhibitors on StAR promoter, primary screen, cell-based, luminescence, SF-1 (NR5A1), full-length DAX-1; HEK293T StAR-luciferase reporter, SF-1/DAX-1 repression relief; inhibition, % at 6.8 µM; 1.1% of 370,000 active; AID 652010, 2013;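 active = inhibition above the mean over all tested compounds plus 3 SD, cut at about 3.6% in these data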;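 also: 0% = DAX-1 cells with DMSO and 100% = cells lacking DAX-1 with DMSO; higher inhibition means more luminescence from relief of DAX-1 repression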
DAX1 inh-2: DAX1 (NR0B1) inhibitors, primary screen, cell-based, HEK293, Gal4-DAX1, luciferase luminescence | inhibition, % at 6.75 µM | 0.99% of 340,000 active | HEK293 Gal4-DAX1 luciferase reporter;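 active = inhibition above the mean over all tested compounds plus 3 SD, cut at about 4.2% in these data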;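 also: 0% = DAX1-transfected cells with DMSO and 100% = empty-vector control cells with DMSO; inhibition shows as a rise in luminescence from relieved DAX1 repression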
Target sequence (P51843 207-470 limits assumed): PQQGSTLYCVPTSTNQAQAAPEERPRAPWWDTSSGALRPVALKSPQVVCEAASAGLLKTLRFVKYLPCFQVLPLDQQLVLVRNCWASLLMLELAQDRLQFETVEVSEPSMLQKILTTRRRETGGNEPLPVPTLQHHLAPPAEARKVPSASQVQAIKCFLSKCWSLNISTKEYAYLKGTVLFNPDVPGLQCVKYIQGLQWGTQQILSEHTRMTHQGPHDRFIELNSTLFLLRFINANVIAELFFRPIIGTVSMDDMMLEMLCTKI
hgDAF-12 ag: H. glycines DAF-12 receptor agonists, primary screen, cell-based, luminescence, HEK293, GAL4 fusion, UAS-luciferase; activation, % at 6.8 µM; HEK293 GAL4-hgDAF12 UAS-luciferase reporter, agonist luminescence; normalized to butyrate control; Nuclear hormone receptor DAF-12 (Heterodera glycines), GAL4 fusion; 1.8% of 370,000 active;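 active = activation above a cutoff set at the mean of all screened compounds plus 3 SD, cut at about 10% in these data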;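 also: 0% = DMSO wells and 100% = sodium butyrate wells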
ssDAF-12 act: S. stercoralis DAF-12 nuclear receptor activators, primary screen, cell-based, luminescence, HEK293, GRIP1 co-expression, lit1-tk-luc. HEK293 ssDAF-12/GRIP1 lit1-tk-luc reporter; % of 3 µM dafachronic acid response. AID 652126, 2013. activation, % at 6.8 µM. 1% of 370,000 active;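 active = activation above the mean over all tested compounds plus 3 SD, cut at about 0.9% in these data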;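 also: 0% = DMSO-only wells and 100% = 3 µM delta7-dafachronic acid wells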
The depositor's hits bear a star; · = no result given. Sampled rows, rich in hits. Any-hit rate of the full collection: about 4.5%.

SMILES	hcDAF-12 act	FXN GAA850 act	DAX1 inh-1	DAX1 inh-2	hgDAF-12 ag	ssDAF-12 act
Cn1c2ccc(Br)cc2c2nnc(SCC(=O)O)nc21	5.7*	2	0	1	3	1
CCN(CC)c1ccc(NC(=O)C2CCCC2)cc1	0	3	0	4.6*	2	-1
CCOC(=O)[C@@]12CN(C(=O)OC(C)(C)C)CC=C1N(Cc1ccc(OC)cc1)C(=O)[C@H]2CC(=O)N1CCOCC1	0	·	-1	·	0	-1
Cn1c(N/N=C/c2c[nH]c3ccccc23)nc2ccccc21	5.6*	2	1	1	-1	1
O=C(COC(=O)CNS(=O)(=O)c1ccc(Br)cc1Cl)NCCc1ccccc1	2	-1	-4	0	2	1.4*
CNC(=O)CSc1nnc(-c2cccnc2)n1-c1ccc(C)cc1	-2	1	-1	4.4*	0	0
CCC1CCCCN1C(=O)CSc1nnc2nc(C)cc(C)n12 (stereo unspecified)	0	1	4.0*	0	1	-2
CCCCN(C(=O)C1CSC2(C)CCC(=O)N12)c1c(N)n(CC(C)C)c(=O)[nH]c1=O (stereo unspecified)	0	2	1	0	-1	-1
CCCCCCCCNc1nc(Cl)nc(NCc2ccco2)n1	4	3	0	0	-1	-1
CC(C)NOC(=O)c1ccc(Cl)cc1	-3	1	0	1	3	-1
OC1CCN(c2c3c(nc4cc(-c5cccc(F)c5)nn24)CCCC3)CC1	-3	4	0	0	2	-1
O=C(Nc1cccnc1)c1ccc(N2CCCC2)c([N+](=O)[O-])c1	1	3	0	5.2*	2	-1
CC1CCCCN1C(=O)COC(=O)c1cc(Cl)c2c(c1)OCO2 (stereo unspecified)	3	5	3.7*	3	9	-1
COC(=O)c1cc(C(C)c2c[nH]c3ccccc23)n2ccccc12 (stereo unspecified)	4	·	3	·	-4	-1
Cn1nc(C(=O)NCc2ccccc2Cl)c2c1-c1ccccc1S(=O)(=O)C2	-2	-1	0	0	0	-1
Nc1[nH]c(C(=O)c2ccccc2)c(-c2cccc(C(F)(F)F)c2)c1C(=O)NCCc1c[nH]c2ccccc12	-3	·	-1	·	-3	-2
CCOC(=O)[C@]12CCCC3=C1N(CCC3)C(=O)[C@@H](CC(=O)N1CCN(C(=O)c3ccco3)CC1)C2	2	·	0	·	4	-1
Cc1noc(C)c1COc1ccc(C(=O)Nc2ncccc2O)cc1	-1	3	3	0	11*	-1
CCOC(=O)CSC1=NC(=O)/C(=C\c2ccc(Cl)cc2)S1	2	3	1	-1	8	1.3*
O=C(Cc1c[nH]c2ccccc12)Nc1ccc(Nc2cccnc2)c(-c2ccc(-c3ccccc3)cc2F)c1	5.7*	·	-2	·	-1	0
Cc1cc(C)nc(NC(=O)/C=C/c2ccc3c(c2)OCO3)c1	3	3	4.2*	1	10	0
CCOc1ccc(/C=C2/SC(=O)NC2=S)cc1	3	3	0	4	4	0
O=C(OC12CCCN(C1)/C(=C/c1ccccc1)C2)c1cccc(F)c1 (stereo unspecified)	-2	·	1	·	-2	-1
COc1ccc2ccccc2c1CNC(=O)CC1C(=O)NCCN1CC(C)(C)C (stereo unspecified)	1	1	0	2	0	-1
COc1cccc(NC(=O)c2ccccc2-c2ccccc2C(=O)O)c1	6.0*	-1	1	0	0	-1
SMILES	hcDAF-12 act	FXN GAA850 act	DAX1 inh-1	DAX1 inh-2	hgDAF-12 ag	ssDAF-12 act
COc1cc2nc(CN(C)Cc3nc4ccccc4c(=O)[nH]3)[nH]c(=O)c2cc1OC	0	1	1	-1	-3	-2
CC(C)(C)C(=O)NC1CCCCN(Cc2cccc(Cl)c2)C1=O (stereo unspecified)	-3	·	-3	·	-4	-1
Cn1cc([C@]2(O)C(=O)Nc3ccc(F)cc32)c2ccccc21	2	·	-1	·	2	1.2*
Cc1ccc(S(=O)(=O)N(CC(=O)NCC2CCCO2)Cc2cccc(C)c2)cc1 (stereo unspecified)	-2	2	-1	0	0	-1
COc1ccccc1CNc1cc(C)ccn1	0	2	0	2	-2	-1
CCCCCN(C(=O)CCC(=O)OCC(=O)N1C(C)CCCC1C)c1c(N)n(CCCC)c(=O)[nH]c1=O (stereo unspecified)	-1	3	-1	2	-3	-1
Cc1ccc2c(c1)sc[n+]2Cc1ccccc1	2	10*	1	2	9	0
CCn1c(COc2ccccc2C)nnc1SCC(=O)NC1CCCC1	-1	-1	-1	-1	-3	-2
O=C(Cn1nc(C(=O)O)c2ccccc2c1=O)Nc1ccc(Br)cc1	1	2	0	-1	-3	1.1*
COc1cc(C(=O)Nc2nnc(CC(=O)NCc3ccccc3)s2)cc(OC)c1OC	-1	1	2	4.2*	-2	-1
Cc1ccc(O)c(NC(=O)c2onc(C)c2Cl)c1	6.0*	5	0	3	4	1.8*
CC(C)(C)c1cc(NC(=O)c2ccc(OC3CCCC3)cc2)no1	2	-1	1	1	2	-1
O=C(CSc1ccc(Br)cc1)NC1CCCCCC1	0	3	0	0	3	1.9*
COc1ccc(CCNC(=O)COc2ccc(S(=O)(=O)NC3CCCCC3)cc2Cl)cc1	-2	-4	-1	-1	-3	-1
CCOC(=O)N1CCN(C(=O)C[C@H]2C[C@@]3(C(=O)OC)C(=C[C@H](C(C)C)O[C@@H]3C3CC3)N(Cc3ccc4c(c3)OCO4)C2=O)CC1	1	·	-1	·	-3	-1
Cc1cccc(N(C(=O)CCC(=O)Nc2cc(C)on2)C(C(=O)NC2CCCC2)c2ccc(C)o2)c1 (stereo unspecified)	-1	3	1	-1	4	2.2*
CCC(C)(C)C(=O)N1CCc2cc(S(=O)(=O)N(C)Cc3ccco3)ccc21	1	·	0	·	6	-2
CCCC(C)C(=O)NC1CCCCN(C)C1=O (stereo unspecified)	0	·	0	·	-1	-1

Bioassay records from PubChem BioAssay.
